{"source": "PubChem BioAssay AID1533", "about": "(PCMD, 2009)", "note": "Among all 160,000 compounds or so, about 45 (0.03%) were called active. Rule as the data show it: active = inhibition mostly above about 34% (no sharp cut-off); inconclusive = no clear call, values can overlap the other calls; inactive = mostly below about 22%. The full list was thinned out, with actives kept by preference."}
{"biological_target": "dTDP-4-dehydrorhamnose reductase (Mycobacterium tuberculosis (strain ATCC 25618 / H37Rv)) + dTDP-4-dehydrorhamnose 3,5-epimerase (Mycobacterium tuberculosis (strain ATCC 25618 / H37Rv)) (UniProt P9WH09+P9WH11)", "sequence (P9WH09 whole entry, looked up)": "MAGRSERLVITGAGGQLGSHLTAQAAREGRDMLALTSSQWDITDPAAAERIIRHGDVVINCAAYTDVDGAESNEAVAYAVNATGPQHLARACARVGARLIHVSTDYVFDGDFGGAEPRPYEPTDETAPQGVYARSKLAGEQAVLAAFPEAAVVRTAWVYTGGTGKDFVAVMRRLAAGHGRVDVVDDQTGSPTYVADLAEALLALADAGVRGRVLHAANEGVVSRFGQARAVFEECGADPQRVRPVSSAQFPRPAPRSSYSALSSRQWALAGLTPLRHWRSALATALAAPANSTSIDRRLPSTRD", "sequence (P9WH11 whole entry, looked up)": "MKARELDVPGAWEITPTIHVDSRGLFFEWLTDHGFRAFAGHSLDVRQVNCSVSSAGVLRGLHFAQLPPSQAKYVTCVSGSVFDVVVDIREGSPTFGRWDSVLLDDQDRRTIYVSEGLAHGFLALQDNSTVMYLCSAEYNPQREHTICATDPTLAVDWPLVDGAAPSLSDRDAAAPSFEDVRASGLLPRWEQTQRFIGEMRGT", "assay": "M. tuberculosis RmlC/RmlD coupled enzyme inhibitors, primary screen, biochemical, compound mixtures, 384-well, from 1536-well plates (AID 1533)", "conditions": "RmlC+RmlD coupled enzyme assay, percent inhibition; primary screen in compound mixtures; at 3.6 µM; active compounds read high"}
{"smiles": "O=C1/C(=C/c2coc3ccc(O)cc3c2=O)SC(=S)N1c1ccccc1", "inhibition": "-8.54% (inactive)"}
{"smiles": "O=[N+]([O-])c1ccc(N=Cc2c(O)ccc3ccccc23)cc1", "inhibition": "-17.6% (inactive)"}
{"smiles": "O=S(=O)(NCCc1csc(-c2ccccc2)n1)c1cccnc1", "inhibition": "4.16% (inactive)"}
{"smiles": "CN(C)c1ccc(NC(=O)CSc2n[nH]c(-c3ccco3)n2)cc1", "inhibition": "-3.13% (inactive)"}
{"smiles": "COc1ccc(NC(=O)CSc2ncnc3[nH]ncc23)cc1", "inhibition": "-14.6% (inactive)"}
{"smiles": "CCc1cccc(NC(=O)CCNS(=O)(=O)c2cccc3nonc23)c1", "inhibition": "-2.17% (inactive)"}
{"smiles": "O=[N+]([O-])C(=c1ccc2c(c1)N1C3=C(CCCC3)CC3CCCCC31N=2)[N+](=O)[O-]", "note": "(stereo not given)", "inhibition": "-9.85% (inactive)"}
{"smiles": "COc1cccc(CNn2cn[nH]c2=S)c1OCc1ccccc1", "inhibition": "-3.37% (inactive)"}
{"smiles": "Cc1nc2cccnc2nc1C", "inhibition": "-6.92% (inactive)"}
{"smiles": "CC1=NN(c2ccccc2)C(=O)C1C(=O)c1ccc([N+](=O)[O-])cc1", "note": "(stereo not given)", "inhibition": "4.71% (inactive)"}
{"smiles": "CCCCCN(C(=O)NC(=O)Nc1cccc(C)c1C)S(C)(=O)=O", "inhibition": "-12.7% (inactive)"}
{"smiles": "COc1ccc(C2=NN(C(=O)CCC(=O)O)C(c3cccs3)C2)cc1OC", "note": "(stereo not given)", "inhibition": "-7.36% (inactive)"}
{"smiles": "O=c1ccnc(Nc2ccc(Cl)cc2)[nH]1", "inhibition": "6.37% (inactive)"}
{"smiles": "CCC1CCCCN1C(=O)CSc1nc2c(c(=O)n(C)c(=O)n2C)n1C", "note": "(stereo not given)", "inhibition": "-9.61% (inactive)"}
{"smiles": "Cc1cc(C(=O)OCC(=O)Nc2nccs2)c2ccccc2n1", "inhibition": "9.68% (inactive)"}
{"smiles": "O=S(=O)(Nc1ccc(OC(F)(F)F)cc1)c1cccc2nonc12", "inhibition": "4.95% (inactive)"}
{"smiles": "Cn1nc(C(C)(C)C)c([N+](=O)[O-])c1C(N)=O", "inhibition": "11.8% (inactive)"}
{"smiles": "COc1ccc(Nc2cc(=O)n(-c3ccccc3)c3c2c(=O)n(C)c(=O)n3C)cc1", "inhibition": "13.6% (inactive)"}
{"smiles": "CSc1ccccc1NC(=O)CN(C)CC(=O)Nc1cccc(Br)c1", "inhibition": "6.55% (inactive)"}
{"smiles": "COC(=O)c1ccc(COc2ccc(/C=N/NC(=O)C(=O)Nc3ccc(OC)cc3)cc2OC)o1", "inhibition": "-13.4% (inactive)"}
